Data taken from the supplement of paper PMC12297408.
Where a name gives a salt, the structure may show the parent alone.

Test system: Plasmodium falciparum NF54/iGP1_RE9H ulg8 stage V gametocytes
Assay: gametocyte viability (luciferase signal relative to DMSO control) (% of DMSO control); higher = less gametocytocidal activity, active = 50 or less
Conditions: exposure time: 72 h
Method: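 Synchronous P. falciparum NF54/iGP1_RE9H ulg8 mature stage V gametocytes (day 12) were exposed to Cayman Epigenetics Screening Library compounds at 10 µM or 1 µM for 72 h at 37 °C. Viability was read as RE9H luciferase bioluminescence, normalised to DMSO plate controls (100%); 50 µM methylene blue was the positive control.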

Row | SMILES | gametocyte viability (concentration: 1 µM) | gametocyte viability (concentration: 10 µM)
1 | CN(C)Cc1c(C(=O)NCCOc2ccc(C(=O)NO)cc2)oc2ccccc12 | 65.8 (inactive) | 59 (inactive)
2 | COc1cc(OC)c2c(=O)[nH]c(-c3cc(C)c(OCCO)c(C)c3)nc2c1 | 94.1 (inactive) | 92.5 (inactive)
3 | O=C(CCCCCCC(=O)NO)NO [Suberohydroxamic Acid] | 106 (inactive) | 87.9 (inactive)
4 | CCCCCOc1ccc(/C=C\c2cccc(O)c2C(=O)O)cc1 | 87.3 (inactive) | 88.4 (inactive)
5 | CNCCN(C)Cc1c[nH]nc1-c1ccc(O[C@H]2C[C@H](OCCC3CCOCC3)C2)cc1 | 85.5 (inactive) | 82.4 (inactive)
6 | CC(C)C(=O)SCCCCCCC(=O)Nc1nc(-c2ccccc2)cs1 | 82.8 (inactive) | 79.7 (inactive)
7 | O=C(O)c1ccnc(C(=O)O)c1 [2,4-Pyridinedicarboxylic Acid (hydrate)] | 90.8 (inactive) | 90.6 (inactive)
8 | Nc1ccccc1NC(=O)c1ccc(CNc2nccc(-c3cccnc3)n2)cc1 [Mocetinostat] | 89.7 (inactive) | 88.2 (inactive)
9 | O=C(NO)c1ccc(CC(=O)N(CCO)c2ccccc2)cc1 | 88.9 (inactive) | 93.5 (inactive)
10 | COc1cc2nc(N3CCCC3)nc(NCCCCCN3CCCC3)c2cc1OC | 92.2 (inactive) | 18.9 (active)
11 | COc1cc(O)c2c(c1)oc(=O)c1c3cc(O)c(O)cc3oc21 [Wedelolactone] | 89.6 (inactive) | 81.5 (inactive)
12 | CCCc1cc2c(N3CCN(C4=NCC(C)(C)S4)CC3)ncnc2s1 [MI-2 (hydrochloride)] | 80.6 (inactive) | 63.3 (inactive)
13 | O=C(O)CCCc1ccccc1 [Sodium 4-Phenylbutyrate] | 90.4 (inactive) | 89.2 (inactive)
14 | CC(=O)SCC(=O)c1ccc(NS(=O)(=O)c2ccc(OCCCN(C)C)cc2)nc1 | 83.8 (inactive) | 85.4 (inactive)
15 | Nc1ccc(S(=O)(=O)NCCc2ccccc2)cc1 | 84.2 (inactive) | 86.3 (inactive)
16 | COc1cc2c(NC3CCN(CC4CCCCC4)CC3)nc(N3CCCN(C(C)C)CC3)nc2cc1OCCCN1CCCCC1 | 60.9 (inactive) | 14.7 (active)

Row | SMILES | gametocyte viability (concentration: 1 µM) | gametocyte viability (concentration: 10 µM)
17 | CCOC(=O)Nc1cc(-c2ccc(C)c(NS(C)(=O)=O)c2)nn2c(C)nnc12 [Bromosporine] | 86.5 (inactive) | 83.1 (inactive)
18 | COc1ccccc1C(=O)Nc1cc2c(cc1N1CCNC[C@H]1C)n(C)c(=O)n2C | 88.2 (inactive) | 93.7 (inactive)
19 | CCCC(CCC)C(=O)O [Valproic Acid (sodium salt)] | 86.9 (inactive) | 86.4 (inactive)
20 | CCCCNNC(=O)c1ccc(Br)cc1 | 84 (inactive) | 56.1 (inactive)
21 | O=C1C(=Cc2cccnc2)C(=O)c2ccccc21 | 79.2 (inactive) | 80.2 (inactive)
22 | COc1cc2nc(N3CCCN(C)CC3)nc(NC3CCN(Cc4ccccc4)CC3)c2cc1OC | 71 (inactive) | 23.3 (active)
23 | COc1cc2c(NC3CCN(C4CCCCC4)CC3)nc(N3CCCN(C(C)C)CC3)nc2cc1OCCCN1CCCCC1 | 75.5 (inactive) | 13.4 (active)
24 | Nc1ccccc1NC(=O)CCCCCC(=O)Nc1ccccc1 | 88.7 (inactive) | 96.1 (inactive)
25 | Nc1cc(F)ccc1NC(=O)/C=C/c1cnn(C/C=C/c2ccccc2)c1 | 98 (inactive) | 91.8 (inactive)
26 | CCOC(=O)C1=CN(Cc2ccccc2)C=C(C(=O)OCC)C1c1ccccc1 | 80.7 (inactive) | 77.6 (inactive)
27 | COc1cc2c(cc1OCCCN1CCCC1)N=C(N)C21CCC1 | 89.9 (inactive) | 93.7 (inactive)
28 | O=C(CCCCCCC(=O)Nc1ccc(I)cc1)NO [4-iodo-SAHA] | 88.3 (inactive) | 67.2 (inactive)
29 | NC(=O)[C@H](CCCN=C(N)CF)NC(=O)c1ccccc1 [F-Amidine (trifluoroacetate salt)] | 103 (inactive) | 95.9 (inactive)
30 | Clc1ccc(-c2csc(NN=C3CCCC3)n2)cc1 [CPTH2 (hydrochloride)] | 98.4 (inactive) | 83.9 (inactive)
31 | Nc1ncn([C@@H]2O[C@H](CO)[C@@H](O)[C@H]2O)c(=O)n1 [5-Azacytidine] | 89 (inactive) | 90.8 (inactive)
32 | CCCCOc1ccc(CC(=O)NO)cc1 [Bufexamac] | 85 (inactive) | 94.8 (inactive)
